High-throughput results from PubChem.
Rows were chosen to be rich in hits. Some 3.5% of all compounds tested hit in one or more screens of this group.
UHRF1 binding = UHRF1 methylated DNA binding inhibitors, primary screen, counter-screen for MBD2 inhibitor project, biochemical, TR-FRET, human UHRF1, single concentration; E3 ubiquitin-protein ligase UHRF1 (Homo sapiens), Q96T88; UHRF1 binding to methylated oligo; inhibition, % at 4.4 µM; hit rate 0.75% among 370,000; AID 687016, 2013;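 also: UHRF1 SRA domain binding a hemimethylated CpG hairpin DNA probe; 0% = median of test compound wells and 100% = reference inhibitor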
Target sequence (Q96T88 whole entry, looked up, the tested form may be a part): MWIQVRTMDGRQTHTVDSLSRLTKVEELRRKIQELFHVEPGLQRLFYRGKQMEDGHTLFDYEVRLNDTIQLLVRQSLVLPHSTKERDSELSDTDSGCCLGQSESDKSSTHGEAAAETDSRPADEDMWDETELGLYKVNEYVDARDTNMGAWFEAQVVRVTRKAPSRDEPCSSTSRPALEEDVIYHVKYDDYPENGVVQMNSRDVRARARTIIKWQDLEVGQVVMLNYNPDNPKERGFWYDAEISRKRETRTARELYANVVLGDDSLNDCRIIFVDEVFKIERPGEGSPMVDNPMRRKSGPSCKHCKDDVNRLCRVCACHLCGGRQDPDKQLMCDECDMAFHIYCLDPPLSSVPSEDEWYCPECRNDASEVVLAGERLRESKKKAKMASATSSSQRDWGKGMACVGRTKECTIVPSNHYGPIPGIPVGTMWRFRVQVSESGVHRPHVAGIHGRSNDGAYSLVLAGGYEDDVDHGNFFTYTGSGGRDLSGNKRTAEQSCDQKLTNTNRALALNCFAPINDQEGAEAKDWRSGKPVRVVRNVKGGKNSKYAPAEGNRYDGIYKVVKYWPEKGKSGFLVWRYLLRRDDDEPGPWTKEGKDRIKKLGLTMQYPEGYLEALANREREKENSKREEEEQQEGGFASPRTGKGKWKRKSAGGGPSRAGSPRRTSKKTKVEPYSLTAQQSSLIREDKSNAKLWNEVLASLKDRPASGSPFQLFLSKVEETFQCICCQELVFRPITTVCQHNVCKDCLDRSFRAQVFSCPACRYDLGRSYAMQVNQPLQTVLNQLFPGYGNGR
rCAG binder = binders of r(CAG) RNA repeats, primary screen, biochemical, fluorescence | hit rate 1.3% among 370,000 | r(CAG) RNA repeat, TO-PRO-1 dye displacement fluorescence | inhibition, % at 3 µM;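 active = inhibition above the plate cutoff, the mean of all test compounds on that plate plus 3 SD, cut at about 35% in these data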;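 also: 0% = DMSO alone and 100% = 100 µM mitoxantrone as full dye displacement; higher means more dye released from RNA so lower well fluorescence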
MBD2 DNA inh = inhibitors of MBD2 binding to methylated DNA, primary screen, biochemical, TR-FRET, DNA-binding domain, human | Methyl-CpG-binding domain protein 2 (Homo sapiens), Q9UBB5 | MBD2 binding to methylated oligonucleotide | inhibition, % at 4.4 µM | hit rate 0.31% among 370,000 | AID 686964, 2013; in the data active = inhibition above about 13%
PG9 Ab binder = binders of HIV-1 gp120 antibody PG9, primary screen, biochemical, TR-FRET; HIV-1 gp120 / PG9 antibody interaction; TR-FRET gp120-PG9 antibody binding; inhibition, % at 6.7 µM; hit rate 0.43% among 360,000; AID 624416, 2012; in the data active = inhibition above about 8.5%
DNMT1 inh = human DNMT1 methyltransferase inhibitors, primary screen, biochemical, molecular beacon, fluorescence, HinP1I cleavage, uHTS. inhibition (reported as % activation of signal), % at 10 µM. hit rate 0.83% among 360,000. AID 588458, 2011; in the data active = inhibition above about 50%
LEDGF integ inh = blockers of LEDGF/p75-dependent integrase strand transfer – biochemical, TR-FRET, high throughput, primary screen | TR-FRET IN-LEDGF/p75 DNA integration, Eu/Cy5 | inhibition, % at 3.7 µM | hit rate 0.64% among 370,000 | AID 743269, 2014;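 active = inhibition above the screen-wide mean plus 3 SD, cut at about 13% in these data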;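 also: signal is the Cy5 over europium emission ratio at 671 and 618 nm; 0% = plate median of compound wells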
DNMT1 interf DR = spectral interference with molecular beacon fluorescence, dose response, artefact control for DNMT1 inhibitor project, biochemical, fluorescent molecular beacon; shares compounds with DNMT1 inh; spectral interference counter-screen; IC50, µM; 200 tested, under 10 active; call rule not given here
DNMT1 confirm = DNMT1 methyltransferase inhibitor retest, confirmation, biochemical, molecular beacon, fluorescence, single concentration. shares compounds with DNMT1 inh. DNMT1 molecular beacon HinP1I cleavage. inhibition, % at 10 µM. hit rate 8% among 2,300;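 active = average inhibition of at least 30% in the single-concentration confirmation test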
Beacon interf = counter-screen for DNMT1 inhibitors: spectral interference; shares compounds with DNMT1 inh; DNMT1 molecular beacon spectral interference counterscreen, fluorescence 485/520; hit rate 1% among 2,300; activation (fluorescence interference), % at 10 µM; AID 602387;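 active = activation of at least 30% at 10 µM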;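 also: DNMT1 catalytic domain with a HinP1I cleavage step and a FAM/dabcyl DNA beacon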
rCAG bind conf = small molecules binding CAG repeat RNA – biochemical, fluorescence, confirmation. inhibition, % at 3 µM. hit rate 70% among 4,300. r(CAG) RNA repeat, TO-PRO-1 dye displacement fluorescence. shares compounds with rCAG binder;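 active = inhibition above a per-plate cutoff, the mean inhibition of sample wells plus 3 SD, cut at about 35% in these data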;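 also: loss of TO-PRO-1 fluorescence as compound displaces dye from 1x1 AA loop RNA; 0% = DMSO only wells and 100% = 100 µM mitoxantrone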
dCAG dye counter = displacement of TO-PRO-1 from CAG DNA duplex, counter-screen for rCAG RNA repeat binder project, biochemical, fluorescence, TO-PRO-1 dye, d(CAG) DNA oligo. shares compounds with rCAG binder. d(CAG) DNA oligo TO-PRO-1 dye displacement. inhibition, % at 3 µM. hit rate 94% among 4,300;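 active = inhibition above its plate's cutoff, the mean test-well inhibition plus 3 SD, cut at about 4.8% in these data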;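 also: 0% = DNA dye mix with DMSO and 100% = 100 µM mitoxantrone; hits displace the dye from DNA and so lower well fluorescence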
UHRF1 ctr MBD2 = UHRF1 methylated DNA binding inhibitors, counter-screen for MBD2 inhibitor project, biochemical, TR-FRET, human UHRF1 | shares compounds with MBD2 DNA inh | UHRF1 binding to methylated oligonucleotide | inhibition, % at 4.4 µM | hit rate 25% among 1,000;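 also: UHRF1 SRA domain binding a labeled hemimethylated CpG hairpin DNA; 0% = vehicle only and 100% = reference inhibitor with vehicle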
MBD2 DBD conf = inhibitors of MBD2 binding to methylated DNA, confirmation, biochemical, TR-FRET, DNA-binding domain, human | AID 720531, 2013 | TR-FRET MBD2-DBD binding to methylated oligonucleotide | hit rate 26% among 1,000 | shares compounds with MBD2 DNA inh | inhibition, % at 4.4 µM; in the data active = inhibition above about 14%
An asterisk follows results filed as active; / = not tested or not shown. Rule as the data show it, unless noted: active = inhibition above about 21%; inactive = the rest.

SMILES	UHRF1 binding	rCAG binder	MBD2 DNA inh	PG9 Ab binder	DNMT1 inh	LEDGF integ inh	DNMT1 interf DR	DNMT1 confirm	Beacon interf	UHRF1 ctr MBD2	MBD2 DBD conf	others
CC(=O)c1cccc(NC(=O)CN2C(=O)C(=O)N(Cc3ccco3)C2=O)c1	3.5	9.2	1.6	0.2	32.9	1.6	/	/	/	/	/
CCOC(=O)C1(C#N)Cc2ccccc2C1	4.9	0.9	2.8	0.4	-2.9	-1.5	/	/	/	/	/
O=C(Nc1ccccn1)c1sc2cc([N+](=O)[O-])ccc2c1Cl	-2.3	2.9	-1.7	-14.9	3.4	-1.7	/	/	/	/	/
Cc1cc(C=O)c(C)n1-c1cc(C(=O)O)cc(C(=O)O)c1	49.2*	1.3	13.8*	-1.5	89.1*	13.2	/	12.8	23.7	39.3*	10.8
Cn1c(-c2ccccc2)cc(=O)n1-c1ccccc1	-1.4	0.0	62.5*	0.9	70.0*	-0.6	/	7.3	5.5	6.1	4.0
Cc1ccc(C(=O)O)cc1-c1ccc(/C=C2/NC(=O)N(c3ccccc3)C2=O)o1	43.0*	61.6*	14.0*	-4.0	92.2*	9.3	>99	34.1*	-2.0	29.7*	10.7	rCAG bind conf=60.0*;dCAG dye counter=22.0*
C[C@H]1[C@@H](OC(=O)N2CCOCC2)CC[C@@]23CCCN2C(=O)CCC[C@@H]13	-2.4	/	-0.3	/	/	5.7	/	/	/	/	/
O=C(CNC(=O)/C=C/c1ccco1)N=Nc1c(O)[nH]c2ccccc12	53.4*	34.8*	30.2*	-2.4	93.1*	34.0*	>99	82.5*	-2.6	64.8*	51.0*	rCAG bind conf=40.2*;dCAG dye counter=16.8*
COc1ccc(S(=O)(=O)N2CCN(C(=O)C3COc4ccccc4O3)CC2)cc1 (stereo unspecified)	29.3*	7.8	25.7*	-3.1	95.3*	-4.3	>99	53.7*	2.3	74.7*	70.2*
COc1ccc(NC(=O)/C(C#N)=C\c2ccc(Br)o2)cc1	13.7	7.8	14.2*	-0.2	78.6*	1.8	/	3.0	1.4	20.3	5.6
O=C(c1cc(=O)c2ccccc2o1)N(Cc1ccccc1)C1CCS(=O)(=O)C1 (stereo unspecified)	-0.8	-2.8	-5.1	-0.7	1.7	-1.6	/	/	/	/	/
